Reference: PubChem BioAssay (Tox21)
Inconclusive results are not listed. Active and inactive are the calls of the source. Unless noted, calls follow the shape of the dose curve; as a rule, active = well fitted curve in the direction sought with a large enough effect in the repeat runs; inconclusive = weak or mixed curves; inactive = no such curve, though single readings can be large; an effect the other way counts as inactive or inconclusive.

Columns and labels:
[1] = qHTS assay to identify small molecule antagonists of the thyroid receptor (TR) signaling pathway - cell viability counter screen (AID 743064); also: nearly all actives have a fitted effect of over 50% in size; also: potency is read from the fitted curve at half-maximal effect
How it was run: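 Counter screen for cytotoxicity: compound plus T3 (1 nM final) on GH3.TRE-Luc cells, 23.5 h at 37 °C, then fluorescence viability readout with CellTiter-Fluor.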

[2] = test system: thyroid hormone receptor (rat, GH3 cells); experiment: qHTS assay to identify small molecule agonists of the thyroid receptor (TR) signaling pathway (AID 743066; calls by dose curve)
[3] = biological target: Estrogen receptor (Homo sapiens) (UniProt P03372); experiment: qHTS assay to identify small molecule antagonists of the estrogen receptor alpha (ER-alpha) signaling pathway (AID 743069; active = well fitted curve in the direction sought with a large enough effect in the signal ratio in the repeat runs, not every such curve was filed as active; the % refers to the signal ratio)
How it was run: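 HEK293 ER-alpha-UAS-bla GripTite cells, held overnight in 2% charcoal-stripped FBS, 5,000 cells/well, preincubated 4 h, then compound plus 17beta-estradiol for 18 h at 37C. Beta-lactamase read by LiveBLAzer B/G FRET substrate, 2 h at room temperature.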

[4] = qHTS assay to identify small molecule antagonists of the estrogen receptor alpha (ER-alpha) signaling pathway - cell viability counter screen (AID 743074; calls by dose curve;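 also: HEK293 cells carrying ER-alpha-UAS-bla reporter stimulated with 17beta-estradiol; nearly all actives have a fitted effect of over 45% in size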)
[5] = biological target: Estrogen receptor (Homo sapiens) (UniProt P03372); experiment: qHTS assay to identify small molecule agonists of the estrogen receptor alpha (ER-alpha) signaling pathway (AID 743075; calls by dose curve)
[6] = qHTS assay to identify small molecule antagonists of the estrogen receptor alpha (ER-alpha) signaling pathway using the BG1 cell line (AID 743080; calls by dose curve;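 also: BG1 cells stimulated with 17beta-estradiol alongside compound; nearly all actives have a fitted effect of over 25% in size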; also: potency is read from the fitted curve at half-maximal effect)
How it was run: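 Luminescence from a 4×ERE-luciferase reporter in BG1-Luc-4E2 cells served as read-out. Cells, pre-cultured 5 days in stripped-serum phenol-red-free medium, were exposed to compound with 17beta-estradiol co-stimulation for 21.5 h at 37 C.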

[7] = qHTS assay to identify small molecule antagonists of the estrogen receptor alpha (ER-alpha) signaling pathway using the BG1 cell line - cell viability counter screen (AID 743081);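 also: compound given together with 17beta-estradiol as the ER stimulus; series mostly up to about 70 µM; nearly all actives have a fitted effect of over 45% in size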
Aromatase (Homo sapiens) = Aromatase (Homo sapiens) (UniProt P11511); experiment: qHTS assay to identify aromatase inhibitors (AID 743083); also: nearly all actives have a fitted effect of over 55% in size; also: potency is read from the fitted curve at half-maximal effect; as to activity, negative = inhibition: series mostly up to about 70 µM
[8] = qHTS assay to identify aromatase inhibitors - cell viability counter screen (AID 743084);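 also: cells stimulated with testosterone during compound exposure; nearly all actives have a fitted effect of over 55% in size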
[9] = biological target: Peroxisome proliferator-activated receptor gamma (Homo sapiens) (UniProt P37231); experiment: qHTS assay to identify small molecule agonists of the peroxisome proliferator-activated receptor gamma (PPARg) signaling pathway (AID 743094; active = well fitted activation curve with a large enough effect in the signal ratio in the repeat runs, not every such curve was filed as active; the % refers to the signal ratio)
How it was run: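 Following 5 h plating at 37C, PPARg-bla HEK293H cells receive compound or DMSO for 17 h; fluorescence intensity is recorded after LiveBLAzer B/G loading for 1 h at room temperature.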

[10] = biological target: Peroxisome proliferator-activated receptor gamma (Homo sapiens) (UniProt P37231); experiment: qHTS assay to identify small molecule antagonists of the peroxisome proliferator-activated receptor gamma (PPARg) signaling pathway (AID 743191; calls by dose curve; also: series mostly up to about 63 µM; nearly all actives have a fitted effect of over 30% in size)
How it was run: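 GeneBLAzer PPARg UAS-bla HEK293H cells, 5 h post-plating, exposed to compounds 17 h at 37C. LiveBLAzer B/G FRET substrate added for 1 h at room temperature; beta-lactamase reporter read by fluorescence intensity.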

[11] = qHTS assay to identify small molecule antagonists of the peroxisome proliferator-activated receptor gamma (PPARg) signaling pathway - cell viability counter screen (AID 743194); also: nearly all actives have a fitted effect of over 55% in size
How it was run: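 Cytotoxicity counter screen in PPARg-bla HEK293H cells, same wells as reporter assay. Compounds plus 50 nM rosiglitazone (final) for 17 h at 37 C, then viability read by CellTiter-Glo luminescence.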

[12] = qHTS assay for small molecule activators of the heat shock response signaling pathway - cell viability counter screen (AID 743209); also: nearly all actives have a fitted effect of over 50% in size
How it was run: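 Counter screen for cytotoxicity in HeLa HSE-bla reporter cells. Treatment was 5 h at 37 C; viability was detected by luminescent ATP assay (CellTiter-Glo) in the same wells as the beta-lactamase read.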

[13] = qHTS assay for small molecule activators of the heat shock response signaling pathway (AID 743210; active = well fitted activation curve with a large enough effect in the signal ratio in the repeat runs, with a control signal flat, not every such curve was filed as active; the % refers to the signal ratio; also: series mostly up to about 63 µM)
How it was run: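 HSE-bla HeLa cells (beta-lactamase reporter under heat shock response elements), plated overnight, then exposed to compounds 5 h at 37 C; LiveBLAzer B/G FRET substrate added, 2.5 h at room temperature, fluorescence intensity read.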

[14] = qHTS assay to identify small molecule that activate the aryl hydrocarbon receptor (AhR) signaling pathway - cell viability counter screen (AID 743086);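 also: HepG2 liver cells carrying the AhR DRE luciferase reporter; series mostly up to about 70 µM; nearly all actives have a fitted effect of over 45% in size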
How it was run: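 HepG2-AhR-luc (HG2L7.5c1) cells, 4000/well, treated 24 h at 37 C with compound; viability measured as CellTiter-Fluor fluorescence after 30 min in the same wells as the luciferase read.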

[15] = qHTS assay for small molecule agonists of the antioxidant response element (ARE) signaling pathway - cell viability counter screen (AID 743203; calls by dose curve; also: nearly all actives have a fitted effect of over 55% in size)
How it was run: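 Compounds in DMSO were pinned onto ARE-bla HepG2 cells plated 5 hrs earlier at 2,000 cells/well. Sixteen hours later at 37C/5% CO2, CellTiter-Glo was added and luminescence measured after 30 min at room temperature.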

[16] = qHTS assay for small molecule agonists of the antioxidant response element (ARE) signaling pathway (AID 743202; active = well fitted activation curve with a large enough effect in the signal ratio in the repeat runs, not every such curve was filed as active; the % refers to the signal ratio)
How it was run: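 ARE-bla HepG2 cells (beta-lactamase reporter under the antioxidant response element), plated 5 hours, then exposed to compounds 16 hours at 37 C. LiveBLAzer B/G FRET substrate added for 2 hours at room temperature; fluorescence intensity read.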

[17] = biological target: Estrogen receptor (Homo sapiens) (UniProt P03372); experiment: qHTS assay to identify small molecule agonists of the estrogen receptor alpha (ER-alpha) signaling pathway using the BG1 cell line (AID 743079); also: nearly all actives have a fitted effect of over 20% in size
[18] = biological target: Aryl hydrocarbon receptor (Homo sapiens) (UniProt P35869); experiment: qHTS assay to identify small molecule that activate the aryl hydrocarbon receptor (AhR) signaling pathway (AID 743085); also: nearly all actives have a fitted effect of over 15% in size; also: potency is read from the fitted curve at half-maximal effect;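 as to activation: HG2L7.5c1 human HepG2 liver cells with stably integrated DRE-driven firefly reporter; series mostly up to about 70 µM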
How it was run: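 Measured in HG2L7.5c1 cells: CellTiter-Fluor signal (30 min incubation, 37C) for viability, then luciferase luminescence (30 min, room temperature). Compound contact time was 24 h at 37C, following a 5 h pre-incubation.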

[19] = qHTS assay to identify small molecule antagonists of the thyroid receptor (TR) signaling pathway (AID 743065)
How it was run: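 GH3.TRE-Luc rat pituitary cells (two TREs driving luciferase) were dosed with compound, then stimulated with 1 nM T3 (final) for 23.5 h at 37 C. ONE-Glo luminescence was the read-out, with CellTiter-Fluor fluorescence as the cytotoxicity counter-screen.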
% is scaled to controls: 0 for no effect and ±100 for the full control effect.

Estrogen receptor (Homo sapiens), sequence (P03372 whole entry, looked up): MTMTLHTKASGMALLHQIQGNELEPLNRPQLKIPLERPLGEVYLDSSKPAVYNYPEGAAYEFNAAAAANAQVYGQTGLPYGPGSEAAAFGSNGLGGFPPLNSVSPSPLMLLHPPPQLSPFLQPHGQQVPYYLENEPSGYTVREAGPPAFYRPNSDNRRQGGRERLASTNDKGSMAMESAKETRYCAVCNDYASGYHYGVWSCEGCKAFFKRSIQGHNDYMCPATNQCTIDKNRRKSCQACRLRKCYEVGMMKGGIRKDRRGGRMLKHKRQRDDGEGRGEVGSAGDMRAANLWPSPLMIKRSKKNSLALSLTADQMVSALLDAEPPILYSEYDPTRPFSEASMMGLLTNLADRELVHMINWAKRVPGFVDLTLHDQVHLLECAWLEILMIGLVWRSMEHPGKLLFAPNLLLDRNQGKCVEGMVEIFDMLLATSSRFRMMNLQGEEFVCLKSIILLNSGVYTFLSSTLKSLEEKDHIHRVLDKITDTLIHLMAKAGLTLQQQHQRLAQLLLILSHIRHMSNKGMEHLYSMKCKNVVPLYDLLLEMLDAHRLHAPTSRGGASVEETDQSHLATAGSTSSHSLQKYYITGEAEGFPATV
Peroxisome proliferator-activated receptor gamma (Homo sapiens), sequence (P37231 whole entry, looked up): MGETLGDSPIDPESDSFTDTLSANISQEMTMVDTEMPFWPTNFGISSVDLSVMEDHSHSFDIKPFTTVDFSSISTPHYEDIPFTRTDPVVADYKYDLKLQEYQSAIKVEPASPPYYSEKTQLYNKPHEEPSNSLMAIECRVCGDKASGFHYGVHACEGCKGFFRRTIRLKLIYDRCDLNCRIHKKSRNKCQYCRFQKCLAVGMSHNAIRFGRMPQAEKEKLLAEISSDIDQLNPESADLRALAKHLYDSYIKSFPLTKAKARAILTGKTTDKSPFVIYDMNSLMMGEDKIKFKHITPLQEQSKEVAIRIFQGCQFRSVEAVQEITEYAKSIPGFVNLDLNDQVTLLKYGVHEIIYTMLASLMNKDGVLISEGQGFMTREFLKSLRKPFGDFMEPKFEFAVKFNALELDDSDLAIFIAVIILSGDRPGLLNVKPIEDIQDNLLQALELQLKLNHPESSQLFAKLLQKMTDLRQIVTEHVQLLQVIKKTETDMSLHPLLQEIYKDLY
Aryl hydrocarbon receptor (Homo sapiens), sequence (P35869 whole entry, looked up): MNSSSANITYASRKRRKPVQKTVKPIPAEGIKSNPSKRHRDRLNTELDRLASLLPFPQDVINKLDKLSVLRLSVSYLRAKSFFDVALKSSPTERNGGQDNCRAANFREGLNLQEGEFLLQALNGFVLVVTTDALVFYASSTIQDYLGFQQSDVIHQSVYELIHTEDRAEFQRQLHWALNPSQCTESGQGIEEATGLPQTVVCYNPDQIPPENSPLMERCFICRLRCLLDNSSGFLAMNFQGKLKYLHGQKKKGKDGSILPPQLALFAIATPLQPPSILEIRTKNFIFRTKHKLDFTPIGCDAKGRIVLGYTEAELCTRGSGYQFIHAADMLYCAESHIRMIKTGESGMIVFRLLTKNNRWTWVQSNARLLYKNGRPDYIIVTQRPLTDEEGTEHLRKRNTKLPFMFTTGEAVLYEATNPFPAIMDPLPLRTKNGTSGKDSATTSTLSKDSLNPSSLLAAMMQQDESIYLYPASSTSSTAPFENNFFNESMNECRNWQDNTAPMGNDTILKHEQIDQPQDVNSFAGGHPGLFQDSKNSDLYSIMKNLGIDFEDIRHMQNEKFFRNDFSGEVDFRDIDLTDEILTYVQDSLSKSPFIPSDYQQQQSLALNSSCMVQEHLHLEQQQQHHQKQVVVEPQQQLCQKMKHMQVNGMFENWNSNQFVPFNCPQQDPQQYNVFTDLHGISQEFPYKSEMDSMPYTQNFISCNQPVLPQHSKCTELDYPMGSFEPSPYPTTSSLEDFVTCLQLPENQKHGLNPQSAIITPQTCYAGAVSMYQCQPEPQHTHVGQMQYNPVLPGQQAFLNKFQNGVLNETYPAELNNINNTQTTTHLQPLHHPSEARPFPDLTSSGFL
Aromatase (Homo sapiens), sequence (P11511 whole entry, looked up): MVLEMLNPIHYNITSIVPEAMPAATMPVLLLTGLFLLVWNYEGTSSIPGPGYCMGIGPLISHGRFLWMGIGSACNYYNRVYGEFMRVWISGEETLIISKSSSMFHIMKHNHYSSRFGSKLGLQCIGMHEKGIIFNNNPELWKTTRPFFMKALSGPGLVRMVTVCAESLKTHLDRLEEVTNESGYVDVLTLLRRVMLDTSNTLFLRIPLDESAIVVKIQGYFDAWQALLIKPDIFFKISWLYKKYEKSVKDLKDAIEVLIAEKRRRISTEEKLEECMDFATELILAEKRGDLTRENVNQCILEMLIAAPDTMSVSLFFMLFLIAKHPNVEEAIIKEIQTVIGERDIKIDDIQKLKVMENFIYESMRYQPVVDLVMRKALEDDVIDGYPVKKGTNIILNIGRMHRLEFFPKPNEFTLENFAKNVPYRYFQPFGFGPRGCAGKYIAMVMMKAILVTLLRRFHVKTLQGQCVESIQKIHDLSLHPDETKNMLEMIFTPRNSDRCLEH

CCCCCCOc1ccccc1C(N)=O
inactive: Potency [1] | outcome [2] | outcome [3] | outcome [4] | outcome [5] | outcome [7] | Potency (Aromatase (Homo sapiens)) | Potency [8] | outcome [9] | Potency [10] | outcome [11] | outcome [12] | outcome [13]
active: Potency [6] 33.5 µM

CC1(CO)CN(c2ccccc2)NC1=O (stereo not given)
inactive: Potency [1] | outcome [2] | outcome [4] | outcome [7] | Potency (Aromatase (Homo sapiens)) | Potency [8] | Potency [14] | outcome [11] | outcome [15] | outcome [12] | outcome [13]

COc1ccc2c(c1OC)C(=O)O[C@@H]2[C@H]1c2c(cc3c(c2OC)OCO3)CCN1C
active: Potency [1] 11.9 µM
inactive: outcome [4] | outcome [11] | Potency [16] | outcome [15] | outcome [12] | outcome [13]

CCOc1cc([N+](=O)[O-])c(OCC)cc1N1CCOCC1
active: Potency (Aromatase (Homo sapiens)) 34.4 µM
inactive: Potency [1] | outcome [2] | outcome [4] | outcome [5] | Potency [17] | Potency [6] | outcome [7] | Potency [8] | Potency [18] | outcome [9] | outcome [11] | Potency [16] | outcome [15] | outcome [12] | outcome [13]

O=C(c1ccc(O)cc1)c1ccc(O)c(O)c1O
inactive: Potency [1] | Potency [19] | outcome [2] | outcome [7] | Potency (Aromatase (Homo sapiens)) | outcome [9] | outcome [11] | Potency [16] | outcome [15] | outcome [12]
active: Potency [18] 61.4 µM

ClCCCl
inactive: Potency [19] | outcome [2] | outcome [3] | outcome [4] | outcome [5] | Potency [17] | Potency [6] | outcome [7] | Potency (Aromatase (Homo sapiens)) | Potency [8] | Potency [18] | Potency [14] | outcome [9] | Potency [10] | outcome [11] | Potency [16] | outcome [13]

C=C(C)C(=O)OCCNC(C)(C)C
inactive: Potency [1] | outcome [4] | outcome [7] | Potency (Aromatase (Homo sapiens)) | Potency [8] | Potency [18] | Potency [14] | outcome [9] | Potency [10] | outcome [11] | outcome [15] | outcome [12]

O=C(Nc1ccc(Cl)c(Cl)c1)C1CC1
active: Potency [6] 21.1 µM | Potency [18] 29.8 µM
inactive: Potency [1] | outcome [2] | outcome [3] | outcome [5] | outcome [7] | Potency (Aromatase (Homo sapiens)) | Potency [8] | outcome [9] | Potency [10] | outcome [15] | outcome [12] | outcome [13]

COC(=O)C1CC(=O)C(C(=O)OC)CC1=O (stereo not given)
inactive: activity change, negative = cytotoxic [1] 29.4% [at 8.44 µM] | activity, negative = inhibition [19] -0.0159% [at 8.44 µM] | activation [2] -0.929% [at 8.08 µM] | activity, negative = cytotoxicity [4] 10.1% [at 6.72 µM] | activity, negative = inhibition (Aromatase (Homo sapiens)) 8.29% [at 8.47 µM] | activation [18] 0.473% [at 8.47 µM] | viability change, negative = cytotoxic [14] 14.4% [at 8.47 µM] | activation [9] -2.09% [at 7.08 µM] | ratio activity, negative = inhibition [10] 0.96% [at 5.95 µM] | activity change, negative = cytotoxicity [11] 17.9% [at 5.95 µM] | viability change, negative = cytotoxic [15] -0.839% [at 8.36 µM] | activity change, negative = cytotoxicity [12] 12.2% [at 5.95 µM]

O=C(O)c1ccc(Cl)cc1Cl
inactive: Potency [19] | outcome [2] | outcome [3] | outcome [4] | outcome [5] | Potency [6] | outcome [7] | Potency (Aromatase (Homo sapiens)) | Potency [8] | Potency [18] | Potency [14] | outcome [9] | outcome [11] | outcome [15] | outcome [12] | outcome [13]
